This note sets out measurements from PubChem BioAssay (Tox21).

The structures appear in SMILES notation. Results filed as inconclusive are left out. Active and inactive are the calls of the source. Unless noted, calls come from the whole dose curve.

Assay [1] is described as follows: Nuclear factor erythroid 2-related factor 2/antioxidant responsive element (Nrf2/ARE) small molecule agonists: qHTS cell viability counter screen in human keratinocytes (AID 1919968; active = well fitted curve in the direction sought with a large enough effect in the repeat runs; an effect the other way counts as inactive or inconclusive; note: nearly all actives have a fitted effect of over 55% in size). The method in brief:
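Seed 1,500 KeratinoSens cells per well, then incubate 5 h at 37 C/5% CO2. Add compounds in DMSO and incubate 23 h. Add CellTiter-Fluor, wait 1 h and read fluorescence.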

Assay [2] is described as follows: Nuclear factor erythroid 2-related factor 2/antioxidant responsive element (Nrf2/ARE) small molecule agonists: luciferase reporter gene qHTS assay in human keratinocytes (AID 1919969). Note: nearly all actives have a fitted effect of over 35% in size.
The target in assay [3] is Gonadotropin-releasing hormone receptor (Homo sapiens) (UniProt P30968). The assay can be described thus: Human gonadotropin-releasing hormone receptor (GnRHR) small molecule agonists, calcium flux assay in GnRHR-HEK293 cells (AID 1920063). Note: nearly all actives have a fitted effect of over 35% in size. The method in brief: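 Cells: HEK293 stably expressing human GnRHR. Steps: overnight (18 h) culture, 1 h calcium dye loading at 37 C, compound addition, kinetic fluorescence read at 480/540 nm. Each compound tested at 15 concentrations in triplicate.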

Assay [4] deals with KiSS-1 receptor (Homo sapiens) (UniProt Q969F8). Put plainly: Human kisspeptin (KISS1R) small molecule agonists, calcium flux assay in KISS1R-HEK293 cells (AID 1920064; active = well fitted curve in the direction sought with a large enough effect in the repeat runs; an effect the other way counts as inactive or inconclusive). The method in brief: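 Cells plated and incubated 18 h; dye added, 1 h at 37 C; compounds in DMSO pinned in; signal read at 480/540 nm every second for 3 min. Each compound tested at 15 concentrations in triplicate.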

Assay [5] is described as follows: G protein-coupled receptor (GPCR) small molecule agonists, calcium flux assay: HEK293 wild type cell line counter screen (AID 1920065). The essentials: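 Counter-screen of the Tox21 10K library for non-specific calcium release: dye-loaded cells received compounds in DMSO and were monitored by kinetic fluorescence (480/540 nm, 3 min). Fifteen concentrations, run in triplicate.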

A short description of assay [6]: p53 small molecule agonists, cell-based qHTS assay with human liver microsomes (AID 1963577).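 Note: p53 response element beta-lactamase reporter cells with liver microsomes plus NADPH.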 The essentials:
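p53RE-bla cells; 5 h settle, 37 C/5% CO2; cpd + HLM 0.5 mg/mL + NADPH 0.5 mg/mL (final); 16 h 37 C; LiveBLAzer 2 h RT dark; fluorescence readout.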

Assay [7] in a line: p53 small molecule agonists, cell-based qHTS assay with rat liver microsomes (AID 1963578). The essentials:
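Rat liver microsome activation: microsomes 0.5 mg/mL, NADPH 0.5 mg/mL final; p53RE-bla cells, 16 h 37 C; LiveBLAzer readout, 2 h RT dark.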

Assay [8] in a line: p53 small molecule agonists, cell-based qHTS assay with human liver microsomes: qHTS cell viability counter screen (AID 1963579). Note: nearly all actives have a fitted effect of over 45% in size. The essentials: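 Luminescent CellTiter-Glo read-out, 30 min at room temperature, gauged cytotoxicity in p53RE-bla cells exposed 16 h at 37 C to DMSO-dissolved compounds with metabolic activation by human liver microsomes and NADPH, each 0.5 mg/mL final.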

A short description of assay [9]: p53 small molecule agonists, cell-based qHTS assay with rat liver microsomes: qHTS cell viability counter screen (AID 1963580). Note: nearly all actives have a fitted effect of over 45% in size. The essentials:
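p53RE-bla HCT-116 cells were exposed 16 h at 37 C to compounds with rat liver microsomes (0.5 mg/mL) and NADPH (0.5 mg/mL). Viability was measured in the same wells as ATP content by CellTiter-Glo luminescence.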

Assay [10] in a line: p53 small molecule agonists, cell-based qHTS assay: qHTS cell viability counter screen (AID 1963581). Note: nearly all actives have a fitted effect of over 45% in size. The essentials:
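Cells: HCT-116 with p53 response element-driven beta-lactamase. Treatment: 16 h, 37 C, compounds in DMSO. Read: CellTiter-Glo luminescence after 30 min RT.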

Assay [11] in a line: p53 small molecule agonists, cell-based qHTS assay (AID 1963582; active = well fitted activation curve with a large enough effect in the signal ratio in the repeat runs, not every such curve was filed as active; the % refers to the signal ratio). The essentials: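 Quantitative HTS in p53RE-bla cells: after a 5 h settling period, compounds delivered in DMSO were left on cells for 16 h at 37 C, and reporter induction was measured as fluorescence following 2 h substrate loading.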
For assay [12], the target named is 5-hydroxytryptamine receptor 2A (Homo sapiens) (UniProt P28223). The assay can be described thus: 5-hydroxytryptamine receptor 2A (HTR2A) small molecule antagonists, cell-based qHTS assay (AID 1963586). Note: nearly all actives have a fitted effect of over 45% in size. The essentials:
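Antagonist-mode intracellular calcium assay: DOI (4 nM) added after 5 min compound pre-incubation at room temperature to dye-loaded HTR2A-CHO cells. Fluorescence followed for 3 min, sampled every second.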

The target is the same in assay [13]. Put plainly: 5-hydroxytryptamine receptor 2A (HTR2A) small molecule agonists, cell-based qHTS assay (AID 1963587). Note: nearly all actives have a fitted effect of over 30% in size. Note: potency is the fitted concentration of half-maximal effect. The method in brief:
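CHO cells stably expressing human HTR2A, plated 18 h, loaded with calcium dye 1 h at 37 C. Agonist mode: compounds added and intracellular calcium fluorescence recorded kinetically for 2 min at 1 sec intervals.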

The target of assay [14] is Muscarinic acetylcholine receptor M1 (Homo sapiens) (UniProt P11229). Put plainly: Cholinergic receptor muscarinic 1 (CHRM1) small molecule antagonists, cell-based qHTS assay (AID 1963588). Note: nearly all actives have a fitted effect of over 40% in size. Note: potency is the fitted concentration of half-maximal effect. The method in brief: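 CHRM1-CHO calcium-flux assay, antagonist mode. Cells were seeded 18 h, dye-loaded 1 h at 37 C and given compound for 5 min at RT, then acetylcholine was added at 50nM. FDSS fluorescence was read 3 min; 15 concentrations, three runs.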

Assay [15] shares this target. The assay can be described thus: Cholinergic receptor muscarinic 1 (CHRM1) small molecule agonists, cell-based qHTS assay (AID 1963589). Note: nearly all actives have a fitted effect of over 35% in size. Note: potency is the fitted concentration of half-maximal effect. The method in brief:
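Agonist-mode qHTS in CHO cells stably carrying human muscarinic M1. Intracellular calcium is tracked by fluorescence every second after compound transfer; each compound runs at 15 concentrations in three independent runs.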

A short description of assay [16]: cAMP Responsive Elements (CRE) small molecule agonists, cell-based qHTS assay (AID 1963590). The method in brief:
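Agonist mode qHTS in CRE-bla HEK 293T cells: compounds dosed from DMSO for 3 h at 37 C/5% CO2, followed by LiveBLAzer B/G FRET substrate for 2 h at room temperature.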

A short description of assay [17]: cAMP Responsive Elements (CRE) small molecule antagonists, cell-based qHTS assay (AID 1963591; active = well fitted inhibition curve with a large enough effect in the signal ratio in the repeat runs, not every such curve was filed as active; the % refers to the signal ratio). The essentials: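 Antagonist mode: test compounds are co-incubated with the adenylyl cyclase activator NKH477 (0.25 uM final) on CRE-bla HEK293T cells for 3 h at 37 °C, followed by LiveBLAzer substrate loading.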
In assay [18] the target is Beta-2 adrenergic receptor (Homo sapiens) (UniProt P07550). The assay can be described thus: Adrenergic beta2 receptor (ADRB2) small molecule antagonists, cell-based qHTS assay (AID 1963592). Note: series mostly up to about 92 µM; nearly all actives have a fitted effect of over 50% in size. The method in brief:
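Cells (CHO, stable ADRB2 overexpression) incubated 18-20hr at 37C; compounds added from DMSO; agonist mix (1nM isoproterenol, 100uM IBMX, 25uM Ro-20-1724) added; 0.5hr RT; d2-cAMP and anti-cAMP-cryptate added; 1hr RT; 665/615 nm read.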

Assay [19] addresses D(2) dopamine receptor (Homo sapiens) (UniProt P14416). Put plainly: Dopamine D2 receptor (DRD2) small molecule agonists, cell-based qHTS assay (AID 1963594). Note: nearly all actives have a fitted effect of over 35% in size. The essentials:
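HEK293 cells stably expressing human DRD2, pre-treated with PDE inhibitor Ro20-1724 (0.1 mM final) and compound 10 min at room temperature, then stimulated with NKH477 (200nM […]) for 30 min. cAMP read by HTRF (665/620 nm).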

Assay [20] shares this target. Put plainly: Dopamine D2 receptor (DRD2) small molecule antagonists, cell-based qHTS assay (AID 1963595; active = well fitted inhibition curve with a large enough effect in the signal ratio in the repeat runs, with a control signal flat; the % refers to the signal ratio). The essentials:
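HEK293 cells stably expressing DRD2 were preincubated with 0.1 mM Ro20-1724, then with compound for 10 min at room temperature. Cells were stimulated with 200 nM NKH477 plus 12 nM quinpirole for 30 min, and cAMP was read by HTRF.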

Sequence of Gonadotropin-releasing hormone receptor (Homo sapiens) (P30968 whole entry, looked up): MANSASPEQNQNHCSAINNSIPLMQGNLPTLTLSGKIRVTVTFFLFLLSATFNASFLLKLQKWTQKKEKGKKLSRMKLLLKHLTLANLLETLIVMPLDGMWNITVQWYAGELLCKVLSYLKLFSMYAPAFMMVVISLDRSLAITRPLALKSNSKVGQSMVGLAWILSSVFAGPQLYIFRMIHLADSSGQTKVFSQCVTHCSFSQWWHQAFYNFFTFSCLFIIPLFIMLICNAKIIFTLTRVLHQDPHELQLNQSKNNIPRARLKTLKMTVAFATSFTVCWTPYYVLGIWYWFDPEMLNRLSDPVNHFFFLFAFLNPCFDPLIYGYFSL
Sequence of Muscarinic acetylcholine receptor M1 (Homo sapiens) (P11229 whole entry, looked up): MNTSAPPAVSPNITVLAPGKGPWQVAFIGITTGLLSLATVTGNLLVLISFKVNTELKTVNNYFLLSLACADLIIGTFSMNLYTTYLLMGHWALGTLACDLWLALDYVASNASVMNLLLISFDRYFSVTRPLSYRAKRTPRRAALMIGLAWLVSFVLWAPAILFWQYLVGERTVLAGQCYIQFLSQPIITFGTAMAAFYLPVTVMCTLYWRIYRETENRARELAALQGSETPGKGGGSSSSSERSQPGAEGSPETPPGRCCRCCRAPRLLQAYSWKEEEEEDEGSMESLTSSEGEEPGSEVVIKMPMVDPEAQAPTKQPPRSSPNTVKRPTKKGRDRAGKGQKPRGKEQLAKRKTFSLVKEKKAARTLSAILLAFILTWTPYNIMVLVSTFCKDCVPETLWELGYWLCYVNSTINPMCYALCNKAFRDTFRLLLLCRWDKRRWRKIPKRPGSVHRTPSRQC
Sequence of KiSS-1 receptor (Homo sapiens) (Q969F8 whole entry, looked up): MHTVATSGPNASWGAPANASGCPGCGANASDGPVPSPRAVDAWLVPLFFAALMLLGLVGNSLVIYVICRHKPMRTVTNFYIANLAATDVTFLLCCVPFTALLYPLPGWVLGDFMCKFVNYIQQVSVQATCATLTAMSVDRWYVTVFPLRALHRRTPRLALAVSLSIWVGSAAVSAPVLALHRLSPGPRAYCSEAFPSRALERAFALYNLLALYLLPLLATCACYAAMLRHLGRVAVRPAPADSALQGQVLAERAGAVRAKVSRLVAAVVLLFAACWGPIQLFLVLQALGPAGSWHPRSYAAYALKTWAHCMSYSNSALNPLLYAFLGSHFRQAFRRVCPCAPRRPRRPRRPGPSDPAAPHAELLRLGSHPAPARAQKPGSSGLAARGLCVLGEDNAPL
Sequence of D(2) dopamine receptor (Homo sapiens) (P14416 whole entry, looked up): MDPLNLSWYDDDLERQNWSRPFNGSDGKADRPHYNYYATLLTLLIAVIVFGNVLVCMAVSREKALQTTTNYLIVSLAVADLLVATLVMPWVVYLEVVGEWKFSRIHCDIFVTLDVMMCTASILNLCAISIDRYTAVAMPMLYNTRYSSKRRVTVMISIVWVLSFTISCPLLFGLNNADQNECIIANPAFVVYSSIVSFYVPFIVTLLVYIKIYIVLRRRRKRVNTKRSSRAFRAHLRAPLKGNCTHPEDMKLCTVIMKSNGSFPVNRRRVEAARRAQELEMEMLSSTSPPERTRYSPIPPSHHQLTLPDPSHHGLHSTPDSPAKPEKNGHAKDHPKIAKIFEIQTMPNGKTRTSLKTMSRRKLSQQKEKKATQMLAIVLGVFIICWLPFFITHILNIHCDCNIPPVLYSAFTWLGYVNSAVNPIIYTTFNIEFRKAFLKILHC
Sequence of Beta-2 adrenergic receptor (Homo sapiens) (P07550 whole entry, looked up): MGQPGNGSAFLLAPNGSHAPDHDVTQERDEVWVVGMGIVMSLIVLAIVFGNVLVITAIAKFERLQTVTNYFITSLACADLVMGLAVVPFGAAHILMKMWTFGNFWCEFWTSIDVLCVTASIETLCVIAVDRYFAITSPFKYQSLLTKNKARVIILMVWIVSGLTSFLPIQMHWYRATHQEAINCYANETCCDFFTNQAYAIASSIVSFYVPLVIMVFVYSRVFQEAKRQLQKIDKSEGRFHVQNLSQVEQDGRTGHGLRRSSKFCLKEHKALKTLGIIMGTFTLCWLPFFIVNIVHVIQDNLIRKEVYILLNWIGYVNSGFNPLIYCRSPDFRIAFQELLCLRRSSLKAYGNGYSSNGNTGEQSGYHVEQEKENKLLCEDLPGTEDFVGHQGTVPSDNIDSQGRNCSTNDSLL
Sequence of 5-hydroxytryptamine receptor 2A (Homo sapiens) (P28223 whole entry, looked up): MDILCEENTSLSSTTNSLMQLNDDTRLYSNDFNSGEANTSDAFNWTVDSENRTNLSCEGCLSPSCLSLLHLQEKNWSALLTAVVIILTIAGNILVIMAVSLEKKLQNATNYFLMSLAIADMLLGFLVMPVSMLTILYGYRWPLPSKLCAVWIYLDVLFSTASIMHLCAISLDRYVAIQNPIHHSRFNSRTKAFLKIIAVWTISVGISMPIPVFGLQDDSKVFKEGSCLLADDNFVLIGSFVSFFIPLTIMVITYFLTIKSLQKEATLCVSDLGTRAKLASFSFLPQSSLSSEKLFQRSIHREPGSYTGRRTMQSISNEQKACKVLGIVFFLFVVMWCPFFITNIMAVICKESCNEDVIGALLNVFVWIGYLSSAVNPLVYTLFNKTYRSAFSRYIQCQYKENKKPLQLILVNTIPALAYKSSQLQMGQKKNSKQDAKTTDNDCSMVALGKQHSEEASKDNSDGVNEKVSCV

As for `CCCCCCCCCCBr`, the Potency entry in assay [1], in assay [2], in assay [3], in [4], in assay [5] and in assay [6] was “inactive” throughout. Moreover, the Potency result in assay [7], in assay [8], in assay [9], in assay [10], in assay [11] and in [12] was “inactive” throughout. Also, the Potency result in assay [13], in assay [14], in assay [15], in assay [16], in [17] and in assay [18] was “inactive” in each case. Also, the Potency result in assay [19] and in assay [20] was “inactive” throughout.
Turning to `COc1c(C(C)(C)C)cc([N+](=O)[O-])c(C)c1[N+](=O)[O-]`, the Potency result in [1], in assay [2], in assay [3], in [4], in assay [5] and in assay [6] was “inactive” each time. Further, the Potency result in assay [7], in [8], in [9], in [10], in assay [11] and in assay [12] was “inactive” throughout. The Potency entry in [13], in [14], in assay [15], in assay [16], in assay [17] and in [18] was “inactive” throughout. The Potency result in [19] and in assay [20] was “inactive” in each case.
As for `CC(C)c1ccc(O)cc1`, the Potency result in [1], in assay [2], in assay [3], in assay [4], in assay [5] and in [6] was “inactive” throughout. The Potency result in assay [7], in assay [8], in [9], in assay [10], in assay [11] and in assay [12] was “inactive” in each case. Besides, the Potency entry in [13], in assay [14], in [15], in [16], in assay [17] and in assay [18] was “inactive” throughout. For the same compound, the Potency entry in [19] and in assay [20] was “inactive” in each case.
With `Nc1ccc(N=Nc2ccc(-c3ccc(N=Nc4c(S(=O)(=O)O)cc5cc(S(=O)(=O)O)c(N=Nc6ccccc6)c(O)c5c4N)cc3)cc2)c(N)c1`, the Potency entry in assay [1], in [2], in assay [3], in assay [4], in [5] and in assay [6] was “inactive” in each case. Besides, the Potency entry in assay [7], in assay [8], in assay [9], in assay [10], in assay [11] and in [12] was “inactive” in each case. In addition, the Potency result in [14], in [15], in [16] and in assay [17] was “inactive” throughout. Moreover, in assay [13], the Potency was 31.6 µM (active).
In the case of `C[N+](C)(C)C`, the Potency result in assay [1], in assay [2], in assay [3], in assay [4], in [5] and in assay [6] was “inactive” in each case. Also, the Potency result in assay [7], in [8], in assay [9], in assay [10], in [11] and in [12] was “inactive” each time. Further, the Potency entry in [13], in [14], in assay [16], in assay [17], in [18] and in assay [19] was “inactive” in each case. The Potency result in assay [20] is “inactive”. For the same compound, the Potency in [15] was 22.1 µM (active).
`OCc1ccco1`: the Potency result in [1], in [2], in [3], in [4], in assay [5] and in assay [6] was “inactive” in each case. The Potency result in assay [7], in [8], in assay [9], in [10], in assay [11] and in assay [12] was “inactive” each time. The Potency entry in [13], in [14], in assay [15], in [16], in assay [17] and in assay [18] was “inactive” throughout. The Potency entry in [19] and in assay [20] was “inactive” throughout.
As to `CCCC(C)(COC(N)=O)COC(N)=O`, the Potency result in [1], in assay [2], in [3], in assay [4], in assay [5] and in [6] was “inactive” each time. For the same compound, the Potency result in assay [7], in assay [8], in assay [9], in assay [10], in [11] and in assay [12] was “inactive” each time. In addition, the Potency entry in assay [13], in assay [15], in assay [16], in [17], in assay [18] and in [19] was “inactive” each time. Also, in assay [20], the Potency entry was “inactive”. Besides, in assay [14], the Potency is 0.0199 µM (active).
